The text below walks through data of PubChem BioAssay (Tox21).

Molecules are shown by their SMILES. Unmarked numbers belong to inactive results. Inconclusive results are not listed. Activity calls are given as the source filed them. Unless noted, calls come from the whole dose curve; as a rule, active = well fitted curve in the direction sought with a large enough effect in the repeat runs; inconclusive = weak or mixed curves; inactive = no such curve, though single readings can be large; an effect the other way counts as inactive or inconclusive.

Test [1] is described as follows: qHTS assay for small molecule agonists of the p53 signaling pathway (AID 651631; calls by dose curve; note: nearly all actives have a fitted effect of over 15% in size; note: potency is the fitted concentration of half-maximal effect). An outline of the steps: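 We treat p53RE-bla HCT-116 cells with compounds for 16 h at 37 °C, add LiveBLAzer B/G FRET substrate for 2 h at room temperature, and measure fluorescence intensity.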
On the technique in general: In qHTS, concentration-response curves come from the screen itself.

A short description of test [2]: qHTS assay for small molecules that induce genotoxicity in human embryonic kidney cells expressing luciferase-tagged ATAD5 (AID 651632). Note: nearly all actives have a fitted effect of over 15% in size. An outline of the steps:
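DMSO vehicle served as the control. HEK293T reporter cells, 16 hr at 37C, then 30 min Amplite at room temperature; ATAD5 induction is measured as luciferase activity.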

Test [3] is described as follows: qHTS assay for small molecule agonists of the p53 signaling pathway - cell viability (AID 651633; calls by dose curve; note: nearly all actives have a fitted effect of over 30% in size; note: potency is the fitted concentration of half-maximal effect). A digest of the protocol: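 p53RE-bla cells, seeded at 4,000 per well and rested 5 h at 37 C/5% CO2, received compounds in DMSO for 16 h at 37 C. CellTiter-Glo was then added, and luminescence was read after 30 min at room temperature to gauge cytotoxicity.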
Test [4] in a line: qHTS assay for small molecules that induce genotoxicity in human embryonic kidney cells expressing luciferase-tagged ATAD5 - cell viability (AID 651634; calls by dose curve; note: nearly all actives have a fitted effect of over 25% in size). An outline of the steps:
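Here HEK293T cells with the ATAD5 luciferase reporter are incubated with test compounds for 15.5 hr, and cytotoxicity is then gauged by measuring protease activity in live cells using fluorescence.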

The nature of test [5]: qHTS assay for small molecule disruptors of the mitochondrial membrane potential - cell viability (AID 720634; calls by dose curve;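 note: human HepG2 liver cancer cells; series mostly up to about 83 µM; nearly all actives have a fitted effect of over 20% in size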). A digest of the protocol: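 Viability of HepG2 cells is scored from ATP content by luminescence; cells are exposed to compound for 1 hr at 37 C and 5% CO2, then dosed with m-MPI dye before the CellTiter-Glo reagent.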
A short description of test [6]: qHTS assay to test for compound auto fluorescence at 590 nm (red) in HepG2 cells (AID 720674). A digest of the protocol:
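Compound auto-fluorescence is scored relative to Rose Bengal sodium, measured at 540/590 nm in live HepG2 cultures after 1 hr compound contact (37 C, 5% CO2).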

The nature of test [7]: qHTS assay to test for compound auto fluorescence at 535 nm (green) in HepG2 cells (AID 720675).
The nature of test [8]: qHTS assay to test for compound auto fluorescence at 460 nm (blue) in HEK293 cells (AID 720678). A digest of the protocol:
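Blue read-out at excitation 405 nm and emission 460 nm follows overnight compound exposure of HEK293 cells at 37C in 5% CO2. Activity is given as auto fluorescence equivalency to triamterene.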

A short description of test [9]: qHTS assay to test for compound auto fluorescence at 590 nm (red) in HEK293 cells (AID 720679). An outline of the steps: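 Red channel, Ex/Em 540/590nm; signal expressed as equivalency to Rose Bengal sodium. HEK293, 2,000 cells/well, 10% dialyzed FBS; 23 nL compound pinned after 4-5 hr attachment; overnight 37C/5% CO2 before reading.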
Test [10] can be described thus: qHTS assay to test for compound auto fluorescence at 535 nm (green) in HEK293 cells (AID 720680).
Test [11] in a line: qHTS assay to test for compound auto fluorescence at 460 nm (blue) in HEK293 cell free culture (AID 720681). An outline of the steps: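 Test compounds were pinned into cell-free culture medium (DMEM with 10% FBS) and fluorescence was read directly at Ex/Em 405/460 nm. Signals were expressed as fluorescence equivalents of triamterene, with DMSO vehicle as control.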
Test [12] can be described thus: qHTS assay to test for compound auto fluorescence at 535 nm (green) in HEK293 cell free culture (AID 720682). An outline of the steps:
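Green-channel intensity (Ex/Em 485/535 nm) was recorded from compound-treated wells containing only DMEM with 10% FBS. Fluorescein provided the equivalency standard.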

Test [13] is described as follows: qHTS assay to test for compound auto fluorescence at 590 nm (red) in HEK293 cell free culture (AID 720683). A digest of the protocol: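 Tox21 10K library compounds were pinned into cell-free DMEM with 10% FBS and fluorescence was read at excitation 540 nm. Activity is expressed as Rose Bengal sodium equivalency.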
Test [14] is described as follows: qHTS assay to test for compound auto fluorescence at 590 nm (red) in HepG2 cell free culture (AID 720684). A digest of the protocol:
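Ex 540 / Em 590 nm read of compound in cell-free MEM (10% FBS). Rose Bengal sodium reference.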

The nature of test [15]: qHTS assay to test for compound auto fluorescence at 460 nm (blue) in HepG2 cell free culture (AID 720685). An outline of the steps: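 Cell-free plates of MEM plus 10% FBS received 23 nL compound or DMSO vehicle; blue-channel (405/460 nm) intensity scored against triamterene as reference fluorophore.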
Test [16] in a line: qHTS assay to test for compound auto fluorescence at 535 nm (green) in HepG2 cell free culture (AID 720686).
Test [17] is described as follows: qHTS assay to test for compound auto fluorescence at 460 nm (blue) in HepG2 cells (AID 720687). A digest of the protocol:
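Cells (2,000/well in MEM with 10% FBS) attached overnight at 37 C, then were exposed to compound or DMSO for 1 hr at 37 C, 5% CO2. Fluorescence read at Ex/Em 405/460 nm, expressed as triamterene-equivalent signal.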

Test [18] deals with Glucocorticoid receptor (Homo sapiens) (UniProt P04150). The test can be described thus: qHTS assay to identify small molecule agonists of the glucocorticoid receptor (GR) signaling pathway (AID 720691; active = well fitted activation curve with a large enough effect in the signal ratio in the repeat runs, not every such curve was filed as active; the % refers to the signal ratio). An outline of the steps: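 Compounds in DMSO, alongside positive controls, were added to GR-bla HeLa reporter cells and incubated 18 h at 37 C; GRE-driven beta-lactamase was detected by fluorescence after 2 h with FRET substrate at room temperature.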
Chain of Glucocorticoid receptor (Homo sapiens) (P04150 whole entry, looked up): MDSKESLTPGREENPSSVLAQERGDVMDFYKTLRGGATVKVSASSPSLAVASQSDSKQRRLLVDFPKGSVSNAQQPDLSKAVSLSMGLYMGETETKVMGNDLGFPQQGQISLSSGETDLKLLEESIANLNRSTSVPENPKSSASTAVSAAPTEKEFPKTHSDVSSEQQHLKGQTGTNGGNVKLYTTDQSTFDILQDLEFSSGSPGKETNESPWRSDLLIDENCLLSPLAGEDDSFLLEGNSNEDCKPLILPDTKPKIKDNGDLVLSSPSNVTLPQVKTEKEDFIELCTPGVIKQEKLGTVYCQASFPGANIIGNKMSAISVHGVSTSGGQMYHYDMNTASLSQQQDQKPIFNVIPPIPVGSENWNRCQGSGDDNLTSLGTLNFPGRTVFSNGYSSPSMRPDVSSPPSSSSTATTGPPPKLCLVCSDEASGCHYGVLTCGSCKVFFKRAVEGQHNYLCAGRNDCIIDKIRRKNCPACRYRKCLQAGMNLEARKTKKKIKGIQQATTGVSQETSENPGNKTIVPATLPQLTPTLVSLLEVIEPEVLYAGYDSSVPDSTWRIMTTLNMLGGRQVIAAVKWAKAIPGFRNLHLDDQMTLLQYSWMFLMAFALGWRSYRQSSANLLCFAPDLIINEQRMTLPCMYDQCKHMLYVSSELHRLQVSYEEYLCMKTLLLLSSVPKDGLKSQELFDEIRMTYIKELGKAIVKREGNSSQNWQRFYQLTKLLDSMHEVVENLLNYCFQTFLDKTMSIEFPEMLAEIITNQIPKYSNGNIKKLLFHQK

For test [19] the target is unchanged. The test can be described thus: qHTS assay to identify small molecule antagonists of the glucocorticoid receptor (GR) signaling pathway (AID 720692; active = well fitted inhibition curve with a large enough effect in the signal ratio in the repeat runs, not every such curve was filed as active; the % refers to the signal ratio; note: potency is the fitted concentration of half-maximal effect). A digest of the protocol: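 In a 1536-well cell format, compounds were added 4 h after seeding GR-bla HeLa cells, together with dexamethasone at 5 nM final; reporter activity was measured by FRET-substrate fluorescence following 18 h at 37 C.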

The nature of test [20]: qHTS assay for small molecule disruptors of the mitochondrial membrane potential (AID 720635). Note: potency is the fitted concentration of half-maximal effect. An outline of the steps:
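HepG2 cells (2,000/well) attached overnight at 37C, then took compound for 1 hr at 37C, 5% CO2. Mito-MPS dye was added for 30 min; fluorescence was read at 490/535 nm (monomers) and 540/590 nm (aggregates).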

On to `N#C/C(N)=C(/N)C#N`, for which the Potency entry in test [1], in [2], in [3], in [4] and in test [5] was “inactive” in each case. For the same compound, the compound was classed as inactive in test [6], in test [7], in test [8], in test [9], in [10] and in [11]. The outcome in test [12], in test [13], in test [14], in test [15], in test [16] and in test [17] was inactive. Further, in test [18], the compound was classed as inactive.
For `CCCCCCCCCC(=O)O[C@H]1CC[C@H]2[C@@H]3CCC4=CC(=O)CC[C@@H]4[C@H]3CC[C@]12C`, the Potency entry in test [1], in [2], in test [3], in [4] and in [5] was “inactive” throughout. Besides, the compound was called inactive in [6], in test [7], in test [8], in test [9], in test [10] and in [11]. Further, the call in test [13], in test [14], in test [15], in [16] and in test [17] was inactive. Moreover, the Potency in [19] is 9.52 µM (active).
As to `COc1c(C(C)(C)C)cc([N+](=O)[O-])c(C)c1[N+](=O)[O-]`, the Potency entry in [1], in test [2], in [3], in test [4], in test [5] and in [19] was “inactive” each time. For the same compound, the result in test [6], in test [7], in test [8], in test [9], in test [10] and in test [12] was inactive. For the same compound, the compound was called inactive in test [13], in test [14], in test [15], in test [16], in test [17] and in [18].
With `COc1ccc(-c2ccccc2)cc1NNC(=O)OC(C)C`, the Potency entry in [1], in test [2], in test [3] and in [5] was “inactive” in each case. Further, the outcome in test [6], in test [7], in [8], in test [9], in test [10] and in [11] was inactive. For the same compound, the call in test [12], in [13], in test [14], in [15], in [16] and in test [17] was inactive. Moreover, in [18], the compound was called inactive.
Regarding `COP(=S)(OC)Oc1ccc([N+](=O)[O-])cc1Cl`, the Potency result in [1], in test [2], in test [3] and in test [19] was “inactive” throughout. The Potency in test [20] is 24.3 µM (active). The result in [6], in [7], in [9], in test [10], in [11] and in [12] was inactive. Moreover, the result in test [13], in [14], in test [15], in test [16], in [17] and in [18] was inactive.
`C#CCOC(C(=O)OCCN(C)C)(c1ccccc1)c1ccccc1`: the Potency result in test [1], in test [2], in [3], in [4] and in test [5] was “inactive” throughout. In addition, the compound was called inactive in [7], in test [8], in test [9], in test [10], in [11] and in [12]. Moreover, the result in test [13], in [14], in [15] and in [16] was inactive.
Consider `COC(N)=O`, for which the Potency result in test [1], in [2], in [3], in test [4], in [5] and in test [19] was “inactive” throughout. Besides, the call in [7], in [8], in test [9], in [10], in test [11] and in test [12] was inactive. For the same compound, the call in test [13], in [14], in test [15], in test [16], in [17] and in test [18] was inactive.
Consider `CC[C@H]1C[C@H]2[C@@H]3CCC4=CC(=O)CC[C@@H]4[C@H]3CC[C@]2(C)[C@H]1O`, for which the Potency entry in test [1], in test [2], in test [3], in test [4] and in test [5] was “inactive” in each case. In addition, the compound was called inactive in [7], in [8], in test [9], in [10], in test [12] and in [13]. The compound was called inactive in [14], in [15] and in test [16].
`CC(Cl)C(C)Cl` (stereo not drawn): the Potency result in [1], in test [2], in test [3], in test [4], in test [5] and in test [19] was “inactive” throughout. Also, the compound was called inactive in test [7], in test [10], in test [11], in test [12], in [13] and in test [14]. In addition, the result in test [15], in [16], in test [17] and in [18] was inactive.
For the compound `CC1(C)[C@H](C=C(Cl)Cl)[C@@H]1C(=O)O[C@@H](C#N)c1cccc(Oc2ccccc2)c1`, the Potency result in test [1], in [2] and in test [4] was “inactive” in each case. For the same compound, the outcome in [6], in test [7], in test [8], in [10], in test [11] and in test [12] was inactive. Further, the outcome in test [13], in test [14], in test [15], in test [16] and in test [18] was inactive.
On to `CCC(C)(NC(=O)c1cc(Cl)c(C)c(Cl)c1)C(=O)CCl` (stereo not drawn), for which the Potency is 27.5 µM (active) in [1] and 61.5 µM (active) in test [3]. For the same compound, in [2], the Potency result was “inactive”. In addition, the call in test [7], in test [8], in [9], in test [10], in test [11] and in [12] was inactive. The outcome in [13], in [14], in test [15], in test [16] and in [17] was inactive.
In the case of `CCCCc1c(C)nc(NCC)nc1OS(=O)(=O)N(C)C`, the Potency entry in test [1], in test [2], in test [3] and in test [4] was “inactive” throughout. The result in test [7], in [8], in test [9], in test [10], in test [11] and in test [12] was inactive. Further, the outcome in test [13], in test [14], in test [15], in [16], in test [17] and in [18] was inactive.
As to `C=CCCl`, the Potency result in test [1], in [2], in test [3], in test [4] and in test [5] was “inactive” throughout. In addition, the call in test [6], in test [7], in [10], in test [13], in [14] and in test [15] was inactive. In addition, the compound was called inactive in [16] and in test [18].
On to `CCCN(CCCl)c1c([N+](=O)[O-])cc(C(F)(F)F)cc1[N+](=O)[O-]`, for which the Potency result in [1], in test [2], in test [3] and in [4] was “inactive” throughout. The call in test [6], in test [7], in test [9], in test [10], in test [11] and in test [12] was inactive. The result in test [13], in [14], in test [15], in [16], in test [17] and in [18] was inactive.
